# Measured values published in paper PMC7862700, “An all-to-all approach to the identification of sequence-specific readers for epigenetic DNA modifications on cytosine”.
# Tests used:
# Experiment in all cases: DAPPL (digital affinity profiling via proximity ligation, sequencing); 10 mM Tris-HCl pH 7.5, 50 mM NaCl, 1 mM DTT, 4% glycerol, room temperature, 30 min; GST-TFs on glutathione beads, 16-mer random dsDNA library, 0.1% formaldehyde crosslink after washing; high values mean tight binding
# FLI1 = molecular target: T1, FLI1 (Homo sapiens, UniProt Q01543 1-452); settings: protein: recombinant; tags: N-terminal GST; dsDNA, one strand shown
# T1 sequence: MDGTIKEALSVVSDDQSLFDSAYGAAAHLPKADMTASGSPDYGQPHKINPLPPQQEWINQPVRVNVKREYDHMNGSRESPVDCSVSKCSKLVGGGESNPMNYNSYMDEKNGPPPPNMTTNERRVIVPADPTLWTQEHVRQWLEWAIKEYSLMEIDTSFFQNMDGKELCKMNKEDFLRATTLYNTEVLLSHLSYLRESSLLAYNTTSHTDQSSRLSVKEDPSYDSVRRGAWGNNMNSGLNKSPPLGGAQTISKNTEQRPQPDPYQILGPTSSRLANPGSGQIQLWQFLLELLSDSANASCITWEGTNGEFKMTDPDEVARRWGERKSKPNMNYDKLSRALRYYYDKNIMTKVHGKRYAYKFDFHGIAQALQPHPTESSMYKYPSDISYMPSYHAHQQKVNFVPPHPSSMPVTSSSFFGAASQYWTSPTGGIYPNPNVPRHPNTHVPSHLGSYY
# How it was run: (§1)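 The binding signal reported is, for every hexamer, its read frequency for a factor over its read frequency for the tag-only sample. Reads came from pools of yeast-expressed, GST-fused human transcription factors on glutathione beads, barcoded with DNA and mixed with that sample, which were incubated with 200 nmole of a random double-stranded 16-mer DNA library in Tris/NaCl/DTT/glycerol buffer at room temperature for 30 min. After washing, the pools were crosslinked with 0.1% formaldehyde, proximity-ligated with BsaI/T4 ligase for 1 h at 37 °C, PCR-amplified and sequenced on an Illumina NextSeq500.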
# ELK1 = molecular target: T2, ELK1 (Homo sapiens, UniProt P19419 1-428); settings: protein: recombinant; tags: N-terminal GST; dsDNA, one strand shown
# T2 sequence: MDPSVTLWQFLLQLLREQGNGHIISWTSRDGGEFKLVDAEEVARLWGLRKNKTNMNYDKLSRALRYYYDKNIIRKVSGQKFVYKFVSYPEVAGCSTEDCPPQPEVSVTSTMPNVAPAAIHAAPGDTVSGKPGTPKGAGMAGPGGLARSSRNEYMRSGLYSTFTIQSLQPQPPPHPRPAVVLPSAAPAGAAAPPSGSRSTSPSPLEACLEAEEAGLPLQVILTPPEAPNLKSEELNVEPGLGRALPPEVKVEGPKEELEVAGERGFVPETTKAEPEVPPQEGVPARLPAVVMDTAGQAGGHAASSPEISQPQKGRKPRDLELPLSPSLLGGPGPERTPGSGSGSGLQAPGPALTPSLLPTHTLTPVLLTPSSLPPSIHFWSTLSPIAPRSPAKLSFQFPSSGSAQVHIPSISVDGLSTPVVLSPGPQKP
# How it was run: as §1
# GABPA = molecular target: T3, GABPA (Homo sapiens, UniProt Q06546 1-454); settings: protein: recombinant; tags: N-terminal GST; dsDNA, one strand shown
# T3 sequence: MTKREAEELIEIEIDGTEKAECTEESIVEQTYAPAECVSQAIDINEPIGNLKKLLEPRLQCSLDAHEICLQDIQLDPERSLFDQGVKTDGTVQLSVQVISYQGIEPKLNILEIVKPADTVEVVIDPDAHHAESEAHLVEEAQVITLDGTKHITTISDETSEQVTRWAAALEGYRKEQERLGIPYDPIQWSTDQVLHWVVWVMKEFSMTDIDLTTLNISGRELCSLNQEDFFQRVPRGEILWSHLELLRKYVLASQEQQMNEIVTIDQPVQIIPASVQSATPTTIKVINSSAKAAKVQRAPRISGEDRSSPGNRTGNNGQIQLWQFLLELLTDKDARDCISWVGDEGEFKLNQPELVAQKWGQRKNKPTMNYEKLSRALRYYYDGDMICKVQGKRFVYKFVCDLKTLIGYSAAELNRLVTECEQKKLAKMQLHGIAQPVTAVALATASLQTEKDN
# How it was run: as §1
# ERG = molecular target: T4, ERG (Homo sapiens, UniProt P11308 1-479); settings: protein: recombinant; tags: N-terminal GST; dsDNA, one strand shown
# T4 sequence: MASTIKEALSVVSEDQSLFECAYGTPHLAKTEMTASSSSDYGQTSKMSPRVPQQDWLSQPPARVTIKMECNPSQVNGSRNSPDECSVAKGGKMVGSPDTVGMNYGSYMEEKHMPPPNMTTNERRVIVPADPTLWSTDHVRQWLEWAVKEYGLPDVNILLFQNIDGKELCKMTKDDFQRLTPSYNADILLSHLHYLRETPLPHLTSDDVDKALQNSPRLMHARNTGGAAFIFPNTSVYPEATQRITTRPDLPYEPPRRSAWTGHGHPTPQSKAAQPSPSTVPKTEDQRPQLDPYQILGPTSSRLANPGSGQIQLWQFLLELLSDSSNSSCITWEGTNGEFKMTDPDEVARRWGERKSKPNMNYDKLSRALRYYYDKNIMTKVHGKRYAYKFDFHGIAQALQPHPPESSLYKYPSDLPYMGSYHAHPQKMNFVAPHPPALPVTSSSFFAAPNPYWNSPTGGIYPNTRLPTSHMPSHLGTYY
# How it was run: as §1
# ELF1 = ELF1 (Homo sapiens, UniProt P32519 1-619); settings: protein: recombinant; tags: N-terminal GST; dsDNA, one strand shown
# How it was run: as §1
# EHF = molecular target: T5, EHF (Homo sapiens, UniProt Q9NZC4 1-300); settings: protein: recombinant; tags: N-terminal GST; dsDNA, one strand shown
# T5 sequence: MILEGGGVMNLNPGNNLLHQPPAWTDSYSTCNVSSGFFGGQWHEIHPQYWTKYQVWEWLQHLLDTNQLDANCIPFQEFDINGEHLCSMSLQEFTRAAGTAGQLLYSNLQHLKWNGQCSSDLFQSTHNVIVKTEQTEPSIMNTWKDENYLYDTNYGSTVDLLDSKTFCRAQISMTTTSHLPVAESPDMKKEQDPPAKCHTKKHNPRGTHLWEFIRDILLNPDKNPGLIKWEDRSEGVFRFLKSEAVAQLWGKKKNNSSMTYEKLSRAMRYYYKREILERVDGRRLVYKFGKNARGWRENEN
# How it was run: as §1
# SPI1 = SPI1 (Homo sapiens, UniProt P17947 1-270); settings: protein: recombinant; tags: N-terminal GST; dsDNA, one strand shown
# How it was run: as §1
# SPIB = SPIB (Homo sapiens, UniProt Q01892 1-262); settings: protein: recombinant; tags: N-terminal GST; dsDNA, one strand shown
# How it was run: as §1
# ELK3 = molecular target: T6, ELK3 (Homo sapiens, UniProt P41970 1-407); settings: protein: recombinant; tags: N-terminal GST; dsDNA, one strand shown
# T6 sequence: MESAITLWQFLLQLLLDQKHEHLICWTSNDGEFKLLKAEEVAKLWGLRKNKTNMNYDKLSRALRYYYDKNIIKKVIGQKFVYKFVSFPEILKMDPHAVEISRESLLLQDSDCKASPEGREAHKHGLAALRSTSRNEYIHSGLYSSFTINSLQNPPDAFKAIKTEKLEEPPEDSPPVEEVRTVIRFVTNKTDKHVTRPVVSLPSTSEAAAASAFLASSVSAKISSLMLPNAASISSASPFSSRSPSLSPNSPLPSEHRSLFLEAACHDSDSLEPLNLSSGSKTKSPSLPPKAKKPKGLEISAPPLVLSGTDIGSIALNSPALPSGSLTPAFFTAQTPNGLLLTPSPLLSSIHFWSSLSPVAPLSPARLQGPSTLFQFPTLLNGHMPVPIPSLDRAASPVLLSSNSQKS
# How it was run: as §1
# FEV = molecular target: T7, FEV (Homo sapiens, UniProt Q99581 1-238); settings: protein: recombinant; tags: N-terminal GST; dsDNA, one strand shown
# T7 sequence: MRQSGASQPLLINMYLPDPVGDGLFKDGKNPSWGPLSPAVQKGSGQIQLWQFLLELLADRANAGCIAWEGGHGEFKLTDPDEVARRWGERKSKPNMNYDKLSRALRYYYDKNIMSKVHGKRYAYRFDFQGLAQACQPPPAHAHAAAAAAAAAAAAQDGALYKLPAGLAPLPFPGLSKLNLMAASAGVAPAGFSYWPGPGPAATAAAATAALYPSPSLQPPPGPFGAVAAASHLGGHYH
# How it was run: as §1
# ETV5 = ETV5 (Homo sapiens, UniProt P41161 1-510); settings: protein: recombinant; tags: N-terminal GST; dsDNA, one strand shown
# How it was run: as §1
# HSF1 = HSF1 (Homo sapiens, UniProt Q00613 1-529); settings: protein: recombinant; tags: N-terminal GST; chain copies: 3; dsDNA, one strand shown
# How it was run: as §1
# SPIC = molecular target: T8, SPIC (Homo sapiens, UniProt Q8N5J4 1-248); settings: protein: recombinant; tags: N-terminal GST; dsDNA, one strand shown
# T8 sequence: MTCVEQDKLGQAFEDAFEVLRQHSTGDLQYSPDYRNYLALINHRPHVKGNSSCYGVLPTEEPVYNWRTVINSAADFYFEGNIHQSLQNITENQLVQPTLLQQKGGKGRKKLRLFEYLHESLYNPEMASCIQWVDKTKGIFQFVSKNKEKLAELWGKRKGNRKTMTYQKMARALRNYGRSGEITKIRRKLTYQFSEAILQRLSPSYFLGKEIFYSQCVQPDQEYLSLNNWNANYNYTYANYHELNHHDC
# How it was run: as §1
# ELF4 = ELF4 (Homo sapiens, UniProt Q99607 1-663); settings: protein: recombinant; tags: N-terminal GST; dsDNA, one strand shown
# How it was run: as §1
# ELK4 = molecular target: T9, ELK4 (Homo sapiens, UniProt P28324-2 1-405); settings: protein: recombinant; tags: N-terminal GST; dsDNA, one strand shown
# T9 sequence: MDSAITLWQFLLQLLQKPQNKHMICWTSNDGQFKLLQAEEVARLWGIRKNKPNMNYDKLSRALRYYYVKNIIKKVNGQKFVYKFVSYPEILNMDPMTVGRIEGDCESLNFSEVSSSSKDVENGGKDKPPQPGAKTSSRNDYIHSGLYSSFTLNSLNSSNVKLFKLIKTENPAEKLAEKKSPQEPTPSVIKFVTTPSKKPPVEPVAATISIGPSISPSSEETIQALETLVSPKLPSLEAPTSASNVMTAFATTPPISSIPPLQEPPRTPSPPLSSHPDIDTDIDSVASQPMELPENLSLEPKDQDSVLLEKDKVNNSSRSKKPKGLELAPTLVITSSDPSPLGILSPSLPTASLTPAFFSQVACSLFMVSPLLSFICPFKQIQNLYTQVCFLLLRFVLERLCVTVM
# How it was run: as §1
# ETV2 = molecular target: T10, ETV2 (Homo sapiens, UniProt O00321 1-342); settings: protein: recombinant; tags: N-terminal GST; dsDNA, one strand shown
# T10 sequence: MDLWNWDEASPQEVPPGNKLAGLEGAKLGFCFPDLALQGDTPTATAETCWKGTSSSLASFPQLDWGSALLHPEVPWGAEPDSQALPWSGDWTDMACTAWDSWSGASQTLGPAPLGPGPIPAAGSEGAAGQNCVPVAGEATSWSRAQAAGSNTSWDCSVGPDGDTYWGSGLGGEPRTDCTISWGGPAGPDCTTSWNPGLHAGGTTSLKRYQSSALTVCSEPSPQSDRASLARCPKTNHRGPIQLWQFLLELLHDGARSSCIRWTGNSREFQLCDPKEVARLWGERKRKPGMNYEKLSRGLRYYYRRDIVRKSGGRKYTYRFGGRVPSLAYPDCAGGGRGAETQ
# How it was run: as §1
# ELF3 = molecular target: T11, ELF3 (Homo sapiens, UniProt P78545 1-371); settings: protein: recombinant; tags: N-terminal GST; dsDNA, one strand shown
# T11 sequence: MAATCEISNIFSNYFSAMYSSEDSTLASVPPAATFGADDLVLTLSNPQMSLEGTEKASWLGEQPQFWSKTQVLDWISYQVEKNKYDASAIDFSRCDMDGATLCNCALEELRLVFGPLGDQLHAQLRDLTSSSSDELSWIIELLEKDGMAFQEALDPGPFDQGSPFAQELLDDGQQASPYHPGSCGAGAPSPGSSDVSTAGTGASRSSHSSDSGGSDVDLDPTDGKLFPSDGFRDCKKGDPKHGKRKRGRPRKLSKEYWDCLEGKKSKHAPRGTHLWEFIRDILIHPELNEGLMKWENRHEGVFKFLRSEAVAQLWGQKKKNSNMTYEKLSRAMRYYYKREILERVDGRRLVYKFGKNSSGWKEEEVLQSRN
# How it was run: as §1
# CRX = CRX (Homo sapiens, UniProt O43186 1-299); settings: protein: recombinant; tags: N-terminal GST; dsDNA, one strand shown
# How it was run: as §1
# ETV1 = ETV1 (Homo sapiens, UniProt P50549 1-477); settings: protein: recombinant; tags: N-terminal GST; dsDNA, one strand shown
# How it was run: as §1
# ELF1, sequence (P32519 whole entry): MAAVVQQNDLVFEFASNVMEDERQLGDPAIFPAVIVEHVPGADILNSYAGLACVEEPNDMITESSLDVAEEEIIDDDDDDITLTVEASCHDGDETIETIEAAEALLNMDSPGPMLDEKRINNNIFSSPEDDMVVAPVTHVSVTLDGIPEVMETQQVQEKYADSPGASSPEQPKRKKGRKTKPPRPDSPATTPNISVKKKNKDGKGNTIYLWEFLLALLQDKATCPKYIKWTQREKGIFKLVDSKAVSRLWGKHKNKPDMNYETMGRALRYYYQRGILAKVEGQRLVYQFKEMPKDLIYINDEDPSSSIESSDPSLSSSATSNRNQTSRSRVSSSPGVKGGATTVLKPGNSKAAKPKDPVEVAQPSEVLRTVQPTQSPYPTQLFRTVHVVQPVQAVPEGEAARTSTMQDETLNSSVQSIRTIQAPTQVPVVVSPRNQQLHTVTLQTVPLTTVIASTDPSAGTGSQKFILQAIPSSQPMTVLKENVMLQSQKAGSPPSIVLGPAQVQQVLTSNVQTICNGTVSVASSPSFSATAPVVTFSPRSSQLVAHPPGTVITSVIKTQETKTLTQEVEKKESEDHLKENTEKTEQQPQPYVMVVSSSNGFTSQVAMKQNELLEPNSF
# HSF1, sequence (Q00613 whole entry): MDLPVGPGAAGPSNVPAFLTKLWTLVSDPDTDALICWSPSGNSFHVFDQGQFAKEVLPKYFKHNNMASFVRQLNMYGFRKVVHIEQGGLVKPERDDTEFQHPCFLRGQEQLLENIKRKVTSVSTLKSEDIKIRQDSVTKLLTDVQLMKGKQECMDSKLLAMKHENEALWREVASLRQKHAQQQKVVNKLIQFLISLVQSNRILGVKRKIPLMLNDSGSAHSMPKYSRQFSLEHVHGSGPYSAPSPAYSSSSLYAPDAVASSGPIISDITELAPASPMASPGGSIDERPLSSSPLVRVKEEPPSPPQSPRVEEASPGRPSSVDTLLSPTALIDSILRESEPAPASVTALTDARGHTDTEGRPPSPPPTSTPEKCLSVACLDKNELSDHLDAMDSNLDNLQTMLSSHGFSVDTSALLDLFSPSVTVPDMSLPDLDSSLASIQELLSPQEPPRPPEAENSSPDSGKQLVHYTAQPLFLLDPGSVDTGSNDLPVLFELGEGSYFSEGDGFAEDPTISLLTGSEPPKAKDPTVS
# ELF4, sequence (Q99607 whole entry): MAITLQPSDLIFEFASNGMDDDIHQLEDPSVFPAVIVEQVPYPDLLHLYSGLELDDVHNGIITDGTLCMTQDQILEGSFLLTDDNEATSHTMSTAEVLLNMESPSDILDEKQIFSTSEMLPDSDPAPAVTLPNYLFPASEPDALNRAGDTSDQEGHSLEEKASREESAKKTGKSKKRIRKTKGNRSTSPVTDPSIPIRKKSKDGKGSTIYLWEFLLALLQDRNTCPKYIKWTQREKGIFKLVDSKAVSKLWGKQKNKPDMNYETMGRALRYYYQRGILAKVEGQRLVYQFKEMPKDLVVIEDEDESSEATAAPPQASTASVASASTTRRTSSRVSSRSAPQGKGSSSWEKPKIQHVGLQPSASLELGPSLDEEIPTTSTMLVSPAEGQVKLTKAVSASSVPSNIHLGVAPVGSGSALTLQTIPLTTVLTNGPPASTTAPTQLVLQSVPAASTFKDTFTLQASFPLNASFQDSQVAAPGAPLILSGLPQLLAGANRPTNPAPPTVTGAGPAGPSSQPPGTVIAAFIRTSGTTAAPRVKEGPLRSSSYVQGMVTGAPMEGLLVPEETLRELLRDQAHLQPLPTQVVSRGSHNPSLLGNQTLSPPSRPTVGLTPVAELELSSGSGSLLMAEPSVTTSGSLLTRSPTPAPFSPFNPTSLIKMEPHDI
# SPIB, sequence (Q01892 whole entry): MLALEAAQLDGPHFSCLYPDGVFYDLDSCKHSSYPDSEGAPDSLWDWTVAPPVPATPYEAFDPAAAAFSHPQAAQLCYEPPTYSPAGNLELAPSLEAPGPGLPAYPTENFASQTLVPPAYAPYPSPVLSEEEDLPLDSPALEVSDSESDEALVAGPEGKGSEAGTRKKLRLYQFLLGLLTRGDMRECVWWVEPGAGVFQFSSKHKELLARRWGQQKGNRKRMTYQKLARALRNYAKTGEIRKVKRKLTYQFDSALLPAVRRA
# CRX, sequence (O43186 whole entry): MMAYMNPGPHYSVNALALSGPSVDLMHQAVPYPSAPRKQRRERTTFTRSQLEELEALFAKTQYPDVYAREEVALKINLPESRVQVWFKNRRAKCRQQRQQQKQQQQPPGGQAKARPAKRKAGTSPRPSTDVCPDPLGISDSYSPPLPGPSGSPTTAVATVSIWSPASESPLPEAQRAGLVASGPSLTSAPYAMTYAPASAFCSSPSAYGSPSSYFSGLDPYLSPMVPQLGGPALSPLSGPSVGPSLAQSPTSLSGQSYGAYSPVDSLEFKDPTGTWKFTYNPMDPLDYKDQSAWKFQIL
# ETV1, sequence (P50549 whole entry): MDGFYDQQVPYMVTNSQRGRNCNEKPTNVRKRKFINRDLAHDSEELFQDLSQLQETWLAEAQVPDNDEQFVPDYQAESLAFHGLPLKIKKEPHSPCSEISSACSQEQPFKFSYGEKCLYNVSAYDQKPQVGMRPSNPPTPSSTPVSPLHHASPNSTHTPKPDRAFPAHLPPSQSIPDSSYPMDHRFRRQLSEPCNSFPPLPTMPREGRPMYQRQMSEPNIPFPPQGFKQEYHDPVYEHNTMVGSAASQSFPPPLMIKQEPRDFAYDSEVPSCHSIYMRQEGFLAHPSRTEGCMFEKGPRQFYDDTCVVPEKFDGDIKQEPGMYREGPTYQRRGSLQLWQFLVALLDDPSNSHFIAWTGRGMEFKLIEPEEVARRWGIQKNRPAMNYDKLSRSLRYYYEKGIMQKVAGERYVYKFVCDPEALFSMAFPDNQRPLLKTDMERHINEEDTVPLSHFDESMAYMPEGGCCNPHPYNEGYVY
# ETV5, sequence (P41161 whole entry): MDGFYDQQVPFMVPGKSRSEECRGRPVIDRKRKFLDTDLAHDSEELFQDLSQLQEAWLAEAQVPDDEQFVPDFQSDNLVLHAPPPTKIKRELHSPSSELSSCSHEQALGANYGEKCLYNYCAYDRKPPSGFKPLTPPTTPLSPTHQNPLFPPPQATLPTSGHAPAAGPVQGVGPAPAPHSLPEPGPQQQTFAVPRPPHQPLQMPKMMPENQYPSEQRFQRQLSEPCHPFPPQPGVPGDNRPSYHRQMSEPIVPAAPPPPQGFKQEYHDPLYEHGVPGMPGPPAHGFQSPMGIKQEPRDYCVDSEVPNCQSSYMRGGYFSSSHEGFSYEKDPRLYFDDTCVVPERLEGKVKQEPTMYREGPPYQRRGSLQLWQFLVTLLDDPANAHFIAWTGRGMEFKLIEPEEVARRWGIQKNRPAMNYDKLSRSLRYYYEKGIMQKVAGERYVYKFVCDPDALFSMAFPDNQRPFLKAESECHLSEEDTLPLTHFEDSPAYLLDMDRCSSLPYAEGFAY
sequence,measurement,setting,value
TACGCA,binding signal,FLI1,"1.18 fold enrichment (6-mer frequency, TF over GST control)"
same,binding signal,ELK1,"1.2 fold enrichment (6-mer frequency, TF over GST control)"
same,binding signal,GABPA,"1.11 fold enrichment (6-mer frequency, TF over GST control)"
same,binding signal,ERG,"1.15 fold enrichment (6-mer frequency, TF over GST control)"
same,binding signal,ELF1,"1.2 fold enrichment (6-mer frequency, TF over GST control)"
same,binding signal,EHF,"1.26 fold enrichment (6-mer frequency, TF over GST control)"
same,binding signal,SPI1,"1.12 fold enrichment (6-mer frequency, TF over GST control)"
same,binding signal,SPIB,"1.1 fold enrichment (6-mer frequency, TF over GST control)"
same,binding signal,ELK3,"1.25 fold enrichment (6-mer frequency, TF over GST control)"
same,binding signal,FEV,"1.16 fold enrichment (6-mer frequency, TF over GST control)"
same,binding signal,ETV5,"1.21 fold enrichment (6-mer frequency, TF over GST control)"
same,binding signal,HSF1,"1.06 fold enrichment (6-mer frequency, TF over GST control)"
same,binding signal,SPIC,"1.16 fold enrichment (6-mer frequency, TF over GST control)"
same,binding signal,ELF4,"1.23 fold enrichment (6-mer frequency, TF over GST control)"
same,binding signal,ELK4,"1.12 fold enrichment (6-mer frequency, TF over GST control)"
same,binding signal,ETV2,"1.15 fold enrichment (6-mer frequency, TF over GST control)"
same,binding signal,ELF3,"1.19 fold enrichment (6-mer frequency, TF over GST control)"
same,binding signal,CRX,"1.21 fold enrichment (6-mer frequency, TF over GST control)"
same,binding signal,ETV1,"1.25 fold enrichment (6-mer frequency, TF over GST control)"
